Measured values: the supplement of paper PMC9254222
Over roughly 1,100 compounds, “Renilla luciferase signal (cell health) relative to plate median” has its median near 0.97; the highest 2% begin near 1.6. What follows is part of a selection rich in the highest values, with near analogues and random picks from the rest.

Test system: HEK293T (UBE3A T485A transfected, BAR Wnt reporter)
Test: Renilla luciferase signal (cell health) relative to plate median (fold (linear ratio)); higher = higher Renilla signal
Conditions: 24 h
In short: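 Chemicals at 0.01–100 uM were left on transfected HEK293T cells for 24 h, after a four-hour wait following transfection. The cells held a BAR firefly luciferase Wnt reporter, TK-Renilla and an expression plasmid. Wnt activity, as the firefly/Renilla ratio from a Dual-Glo luciferase readout, and cell health, as raw Renilla, were median-centred within each plate. Results average four biological replicates.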

Structure (SMILES)	Renilla luciferase signal (concentration: 0.01 uM)	Renilla luciferase signal (concentration: 0.1 uM)	Renilla luciferase signal (concentration: 1 uM)	Renilla luciferase signal (concentration: 10 uM)	Renilla luciferase signal (concentration: 100 uM)
O=C(O)COc1nc(Cl)c(Cl)cc1Cl [Triclopyr]	0.99	0.979	0.95	1.02	1.84
CN(C)NC(=O)CCC(=O)O [Daminozide]	0.728	0.735	0.928	0.807	1.39
C1CC2OC2CC1C1CO1 (stereo not drawn) [4-Vinyl-1-cyclohexene dioxide]		0.978	0.971	0.856	0.459
CC(C)OC(=O)Nc1cccc(Cl)c1 [Chlorpropham]	0.728	0.618	0.828	0.81	0.766
Brc1ccc(Oc2ccccc2)cc1 [p-Bromodiphenyl ether]		0.896	0.914	0.837	0.987
O=Cc1ccco1 [Furfural]		1.24	1.36	1.2	1.45
[N-]=[N+]=[N-].[Na+] [Sodium azide]		1.11			1.29
CN(C)C(=O)Nc1ccc(Cl)cc1 [Monuron]		1.07	1.08	1.08	0.972
CC(C)Oc1cccc(NC(=O)c2ccccc2C(F)(F)F)c1 [Flutolanil]	0.958	0.913	0.934	0.913	1.07
CCC(C)Nc1c([N+](=O)[O-])cc(C(C)(C)C)cc1[N+](=O)[O-] (stereo not drawn) [Butralin]	0.921	1.06	0.989	1.04	1.94
CC1=NNC(=O)N(/N=C/c2cccnc2)C1 [Pymetrozine]	0.89	0.911	0.966	0.97	1.45
CCOP(=O)(OCC)Oc1cc(C)nc(C(C)C)n1 [Diazoxon]	1.03	0.822	0.982	0.982	1.37
Cc1cc(O)ccc1Cl [4-Chloro-3-methylphenol]		0.999	1.09	0.977	1.06
Cc1[nH]c(=O)n(C(C)(C)C)c(=O)c1Cl [Terbacil]	0.884	0.706	0.903	0.738	1.53
COc1nn(CSP(=S)(OC)OC)c(=O)s1 [Methidathion]	0.805	0.65	0.845	0.715	0.562
O=C1c2ccccc2C(=O)N1SC(Cl)(Cl)Cl [Folpet]	1.08	1.03	1.08	1.17	0.0353
CCCCOCN(C(=O)CCl)c1c(CC)cccc1CC [Butachlor]	0.877	0.813	0.902	0.865	0.895
[Na+].[O-][Cl+][O-] [Sodium chlorite]		1.07	0.996	1.06	1.34
Cc1ccc(N=C=O)cc1N=C=O [Toluene-2,4-diisocyanate]		0.891	0.94	1.08	0.677
O=[N+]([O-])c1ccc(Oc2ccc(Cl)cc2Cl)cc1 [Nitrofen]		1.06	1.17	1.05	1.69
[OH][Sn]([c]1ccccc1)([c]1ccccc1)[c]1ccccc1 [Triphenyltin hydroxide]	0.857	0.622	0.135	0.0103	0.0121
CCC(C)(CC)c1cc(NC(=O)c2c(OC)cccc2OC)on1 [Isoxaben]	0.906	0.789	0.94	0.964	0.549

Structure (SMILES)	Renilla luciferase signal (concentration: 0.01 uM)	Renilla luciferase signal (concentration: 0.1 uM)	Renilla luciferase signal (concentration: 1 uM)	Renilla luciferase signal (concentration: 10 uM)	Renilla luciferase signal (concentration: 100 uM)
CC(C)(C)c1ccccc1O [2-tert-Butylphenol]		0.823	0.913	0.724	0.378
Nc1c(Cl)c(F)nc(OCC(=O)O)c1Cl [Fluroxypyr]	1.01	1.05	0.92	1.02	1.09
O=C(NC(=O)c1c(F)cccc1F)Nc1ccc(OC(F)(F)C(F)OC(F)(F)F)c(Cl)c1 (stereo not drawn) [Novaluron]	1.08	0.982	0.998	0.935	1.48
ClC(Cl)c1ccccc1 [Benzal chloride]		1.11	0.929	1.12	1.15
Oc1cc(Cl)ccc1Oc1ccc(Cl)cc1Cl [Triclosan]	0.941	0.922	0.956	0.911	0.083
CC(Oc1ccc(Cl)cc1Cl)C(=O)O (stereo not drawn) [Dichlorprop]	0.843	0.959	0.959	1.04	1.6
CC(C)C1(C)N=C(c2ncccc2C(=O)O)NC1=O (stereo not drawn) [Imazapyr]	0.822	0.714	0.895	0.959	1.42
[Cl-].[Cl-].[Hg+2] [Mercuric chloride]		0.533	0.402	0.153	0.0217
COP(=O)(OC)OC=C(Cl)Cl [Dichlorvos]	1.12	0.778	0.818	0.853	0.717
CCNc1nc(NC(C)C)nc(SC)n1 [Ametryn]	0.34	0.318	0.3	0.543	1.78
CNC(=O)Oc1cccc2c1OC(C)(C)C2 [Carbofuran]		1.05	1.01	0.953	0.523
O=C(Nc1ccccc1)Nc1cnns1 [Thidiazuron]	1.1	1.07	1	0.921	0.135
COC(=O)NC(=S)Nc1ccccc1NC(=S)NC(=O)OC [Thiophanate-methyl]	1.37	0.913	1	1.01	0.274
CCOC(=O)C(C)OC(=O)c1cc(Oc2ccc(C(F)(F)F)cc2Cl)ccc1[N+](=O)[O-] (stereo not drawn) [Lactofen]	0.928	0.611	0.876	0.801	0.32
O=C(NC(=O)c1c(F)cccc1F)Nc1cc(Cl)c(OC(F)(F)C(F)F)c(Cl)c1 [Hexaflumuron]		0.601	0.604	0.441	0.493
C1=CCCC=CCCC=CCC1 [1,5,9-Cyclododecatriene]		0.691	0.775	0.813	1.02
O=C(O)C1(c2ccc3c(c2)OC[C@H](Cc2ccc(-c4ccccc4)cc2)[C@H]3O)CCCC1		0.875	0.823	0.781	0.0901
O=C(Nc1ccccc1-c1ccc(Cl)cc1)c1cccnc1Cl [Boscalid]	0.775	0.848	0.903	0.818	1.24
C=CC(=O)OCCCCCC(C)C [Isooctyl acrylate]		0.895	0.841	0.931	1.07
Clc1cccc(Cl)c1Cl [1,2,3-Trichlorobenzene]		1.21	0.959	1.18	1.43
COC(=O)NS(=O)(=O)c1ccc(N)cc1 [Asulam]	1.08	1.11	0.923	0.97	2
COC(=O)C(C)Oc1ccc(Oc2ccc(Cl)cc2Cl)cc1 (stereo not drawn) [Diclofop-methyl]	1.01	0.869	0.732	0.936	2.15

Structure (SMILES)	Renilla luciferase signal (concentration: 0.01 uM)	Renilla luciferase signal (concentration: 0.1 uM)	Renilla luciferase signal (concentration: 1 uM)	Renilla luciferase signal (concentration: 10 uM)	Renilla luciferase signal (concentration: 100 uM)
CCCCC(CC)COC(=O)CCCCC(=O)OCC(CC)CCCC (stereo not drawn) [Di(2-ethylhexyl) adipate]		1.15	1.09	1.28	1.76
CCCCOC(=O)c1ccccc1C(=O)O [Monobutyl phthalate]	0.968	0.862	0.73	1.21	2.17
CCC12COCN1COC2 [5-Ethyl-1-aza-3,7-dioxabicyclo[3.3.0]octane]		0.93	1.08	1.1	1.35
O=C(O)c1cc(Oc2ccc(C(F)(F)F)cc2Cl)ccc1[N+](=O)[O-] [Acifluorfen]	1.17	1.25	0.942	1.02	1.67
CN1C2CC(OC(=O)C(CO)c3ccccc3)CC1C1OC12 (stereo not drawn) [Scopolamine]	0.78	0.722	0.931	0.834	1.62
O=C(O)c1c(Cl)ccc2cc(Cl)cnc12 [Quinclorac]	1.12	1.11	0.984	1.04	1.88
CCOP(=S)(OCC)OC(Cl)C(Cl)(Cl)Cl (stereo not drawn) [Chlorethoxyfos]	0.648	0.673	0.754	0.769	1.03
CCCCC(CC)COC(=O)c1ccc(C(=O)OCC(CC)CCCC)cc1 (stereo not drawn) [Bis(2-ethylhexyl) terephthalate]		0.974	1.13	1.09	1.28
CN(C)c1nc(=O)n(C2CCCCC2)c(=O)n1C [Hexazinone]	0.842	0.839	0.85	0.916	1.2
CCSC(=O)N1CCCCCC1 [Molinate]	0.998	0.899	0.905	1.04	1.8
COP(=O)(NC(C)=O)SC (stereo not drawn) [Acephate]	0.777	0.825	0.95	1	1.52
[N-]=[N+]=[N-].[Na+] [Sodium Azide]	1.38		1.01	1.05	
Oc1cccc2cccnc12 [8-Hydroxyquinoline]		0.779	0.797	0.764	0.0228
CC1=C(C(=O)Nc2ccccc2)SCCO1 [Carboxin]	0.996	1.11	1.07	0.949	2.12
CCCCOC(=O)[C@@H](C)Oc1ccc(Oc2ccc(C#N)cc2F)cc1 [Cyhalofop-butyl]	1.03	1.04	0.889	1.03	0.226
COc1cccc(C(=O)NN(C(=O)c2cc(C)cc(C)c2)C(C)(C)C)c1C [Methoxyfenozide]	1.37	1.1	1.05	1.04	0.685
CSc1nc(NC(C)C)nc(NC(C)C)n1 [Prometryn]	1.14	1.03	0.973	1.01	0.989
CCC(CC)Nc1c([N+](=O)[O-])cc(C)c(C)c1[N+](=O)[O-] [Pendimethalin]	0.981	0.996	0.843	1.02	0.801
CCCSP(=O)(OCC)SCCC [Ethoprop]	1.13	0.976	1.08	1.1	1.86
c1cc2ccc3cccc4ccc(c1)c2c34 [Pyrene]		0.967	0.928	1.05	0.889
